Source: PubChem
NADH enzymes – blocks coupling enzymes of NAD/NADH assays | coupled PK/LDH NADH assays, four targets | AID 774 | hit rate 0.02% among 65,000 | IC50, µM (series often up to 10 µM), inactives show top-dose inhibition;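 active = single-dose screening hits from any of four coupled enzyme assays that gave an IC50 when retested across doses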;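 note: the DPM-DC format reads NADH fluorescence rather than 340 nm absorbance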
Fluor 339 460 – intrinsic fluorescence of library compounds, ex339/em460 – biochemical, MLSMR library, data from DPM-DC assay, artefact control, profiling panel | hit rate 5.5% among 65,000 | compound autofluorescence, ex339/em460 nm, NADH buffer; active compounds read high; 1 = no-compound wells, NADH background | fluorescence fold increase at 10 µM;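 active = at 10 µM, mean starting fluorescence two-fold or more over control wells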;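 note: signal is the first read of a kinetic run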
Spn DPM-DC inh – inhibitors of Streptococcus pneumoniae diphosphomevalonate decarboxylase | hit rate 0.49% among 65,000 | calls only at 10 µM | purified DPM-DC, PK/LDH coupled NADH fluorescence;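 active = the 320 compounds with the highest percent inhibition in the single-dose primary screen, excluding strongly autofluorescent ones, cut at about 32% in these data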;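 note: kinetic rate of NADH fluorescence loss reporting ADP formed by the decarboxylase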
MK inhibit – blocks S. pneumoniae mevalonate kinase | purified MK, PK/LDH-coupled NADH absorbance 340 nm | inhibition, % at 10 µM | hit rate 0.48% among 65,000 | AID 555;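 active = ranked among the strongest by inhibition in the single 10 µM screen, a fixed top-ranked set picked for dose follow-up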
PMK inhibit – inhibitors of Streptococcus pneumoniae phosphomevalonate kinase | inhibition, % at 10 µM | purified PMK, PK/LDH-coupled NADH absorbance 340 nm | hit rate 0.49% among 65,000;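 active = top-ranked compounds by inhibition in the single 10 µM screen, taking a fixed number of the strongest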;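 note: 0% = full reaction with DMSO carrier and 100% = background rate without enzyme reaction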
Numbers without * were called inactive; i = inactive; nt = not tested or not shown; + = active, no number. Rows were chosen to be rich in hits. Some 6.6% of all compounds tested hit in one or more screens of this group.

SMILES | NADH enzymes | Fluor 339 460 | Spn DPM-DC inh | MK inhibit | PMK inhibit
CCOc1ccc(C2C=C(c3ccc(C)cc3)Nc3ncnn32)cc1 (stereo unspecified) | 10.0% | 3.59* | nt | 12.0 | 8.0
CCOc1ccc(CC(=O)C2C(=O)CCCC2=O)cc1OCC | 8.0% | 1.07 | i | 6.0 | 19.0
Cc1ccc(-n2nc(C(=O)N3CCN(C)CC3)c3c4ccccc4n(C)c3c2=O)cc1 | 4.0% | 1.23 | i | 2.0 | 10.0
COC(=O)c1cc2c(C)nn(-c3ccccc3)c2s1 | 6.0% | 1.61 | i | 11.0 | 7.0
COc1ccccc1NC(=O)CSc1nc(O)cc(=O)n1-c1ccccc1OC | 16.0% | 0.95 | + | 7.0 | 6.0
CCOC(=O)c1ccc(N2C(=O)C3C(C2=O)C(C(=O)c2ccc(Cl)cc2)N2CCCC32)cc1 (stereo unspecified) | 3.0% | 1.11 | i | 7.0 | 2.0
CN(C)/C=N/c1c(C#N)cnn1-c1ccccc1 | 0.0% | 1.11 | i | 0.0 | 1.0
CCOc1ccc(-c2nnc(-c3snc(-c4ccc(F)cc4)c3N=CN(C)C)o2)cc1 | 4.0% | 3.77* | nt | 0.0 | 7.0
O=C(Cn1cnc2ccccc2c1=O)NCCC(=O)N1CCN(c2ccccc2)CC1 | 1.0% | 1.05 | i | 3.0 | 0.0
CN1CCN(CCCNC(=O)C2CCN(c3nnc(-n4cccc4)s3)CC2)CC1 | 6.0% | 0.99 | i | 10.0 | 9.0
CC(=O)Nc1cccc(NC(=O)CSc2nnc(Cc3cccn3C)n2CCc2ccccc2)c1 | 8.0% | 1.1 | i | 10.0 | 14.0
O=c1[nH]c(=O)n(Cc2ccccc2)c2nc(-c3ccco3)cc(C(F)(F)F)c12 | 5.0% | 4.89* | nt | 1.0 | 9.0
CCN1CCCC1CNC(=O)c1cc2c(-c3cccc(OC)c3)nn(C)c2s1 (stereo unspecified) | 8.0% | 4.98* | nt | 7.0 | 9.0
CCOC(=O)N1CCC(NC(=O)c2ccc3c(c2)sc2nc(-c4ccccc4)cn23)CC1 | 8.0% | 2* | i | 12.0 | 11.0
CCCNC(=O)c1c(N)n(-c2cc(OC)cc(OC)c2)c2nc3ccccc3nc12 | 4.0% | 2.47* | nt | 2.0 | 17.0
COc1ccc(C(=O)Nc2nc(-c3cccs3)cs2)cc1 | 5.0% | 1.21 | i | 0.0 | 14.0
CC(C)CNC(=O)c1cccc(NC(=O)C2CCCO2)c1 (stereo unspecified) | 3.0% | 1.09 | i | 5.0 | 0.0
Cc1nc(NCCCO)c(C#N)c2c1COC(C)(C)C2 | 8.0% | 2.29* | nt | 10.0 | 5.0
CC(=O)COc1ccc2c3c(c(=O)oc2c1C)CCCCC3 | 5.0% | 3.79* | nt | 7.0 | 3.0
Nc1c(C(=O)NC2CC2)c2nc3ccccc3nc2n1-c1ccc2c(c1)OCO2 | 6.0% | 3.24* | nt | 10.0 | 2.0
COC(=O)c1[nH]c2ccc(C)cc2c1NC(=O)CN1CCN(c2ccccc2)CC1 | 9.0% | 2.13* | i | 10.0 | 17.0
COc1ccc(-c2cc(C(F)(F)F)n3ncc(C(=O)NCC4CCCO4)c3n2)cc1 (stereo unspecified) | 2.0% | 3.01* | nt | 8.0 | 5.0
CC(=O)Nc1nonc1NC(=O)CSc1nc2ccccc2o1 | 5.0% | 1.02 | i | 0.0 | 14.0
CC(C)(Oc1ccc(Cl)cc1)C(=O)Nc1ccc2oc(-c3ccncc3)nc2c1 | 4.0% | 3.43* | nt | 5.0 | 3.0
C=C(C)COc1ccc2c(C)c(C)c(=O)oc2c1OCC(=C)C | 5.0% | 2.13* | nt | 9.0 | 0.0
SMILES | NADH enzymes | Fluor 339 460 | Spn DPM-DC inh | MK inhibit | PMK inhibit
COc1ccc(CCNC(=O)CN2CCCc3ccccc32)cc1OC | 3.0% | 1.02 | i | 0.0 | 9.0
O=c1c[n+]([O-])c2ccccc2n1OCc1c(F)cccc1F | 6.0% | 1.26 | i | 8.0 | 12.0*
CN(C)C(CNC(=O)CN1C(=O)NC2(CCc3ccccc32)C1=O)c1ccco1 (stereo unspecified) | 7.0% | 1.01 | i | 3.0 | 18.0
Cc1ccc(C)c(OCCOCCN2CCOCC2)c1 | 0.0% | 1.09 | i | 1.0 | 0.0
COc1cccc(-c2cc3nc(-c4ccccc4)cc(N4CCC5(CC4)OCCO5)n3n2)c1 | 8.0% | 2.12* | nt | 2.0 | 13.0
C=CCn1c(C(C)NC(=O)COC)nc2ccccc21 (stereo unspecified) | 4.0% | 1.07 | i | 0.0 | 11.0
C=C(C)COc1ccc2c3c(c(=O)oc2c1OCC(=C)C)CCC3 | 1.0% | 2.1* | i | 3.0 | 0.0
CC1(C)Cc2nc3sc4c(=O)[nH]cnc4c3cc2CS1 | 18.0% | 2.79* | + | 9.0 | 8.0
Cc1cc2oc(=O)cc(C)c2cc1NC(=O)CCC(=O)O | 11.0% | 2.53* | i | 9.0 | 5.0
COCCNC(=O)C(c1ccc(C)o1)N(C(=O)c1snc(C(N)=O)c1N)c1ccc(C)c(C)c1 (stereo unspecified) | 7.0% | 1.58 | i | 2.0 | 8.0
Cc1cc2oc(=O)cc(CN3CCCCC3C)c2c(C)c1Cl (stereo unspecified) | 6.0% | 1.09 | i | 5.0 | 12.0
CC(C(=O)NCC1CCCO1)N(C(=O)c1snc(C(N)=O)c1N)c1cccc(F)c1 (stereo unspecified) | 20.0% | 3.9* | i | 13.0 | 19.0
CCCNS(=O)(=O)c1ccc(OCC(=O)NCc2ccc3c(c2)OCO3)cc1 | 12.0% | 1.01 | i | 6.0 | 14.0
COc1ccc(Cc2nnn(CC(=O)O)n2)cc1 | 5.0% | 1.02 | i | 9.0 | 6.0
CC(Sc1ncc(C#N)c(N)n1)C(=O)Nc1ccccc1 (stereo unspecified) | 9.0% | 1.05 | i | 0.0 | 26.0*
COCCNC(=O)C(c1ccc(C)o1)N(C(=O)c1snc(C(N)=O)c1N)c1cccc(C)c1 (stereo unspecified) | 15.0% | 2.51* | i | 7.0 | 16.0
Cc1nc(NC(=O)c2ccco2)sc1C(=O)Nc1ccc(Br)cc1 | 10.0% | 1.2 | i | 0.0 | 25.0*
COCC(C)n1c(C)cc(C(=O)COC(=O)c2c(NC(C)=O)sc(C)c2C)c1C (stereo unspecified) | 1.0% | 1.16 | i | 3.0 | 0.0
CC1CCC(NC(=O)C2c3ccccc3C(=O)N2CCCN2CCOCC2)CC1 (stereo unspecified) | 6.0% | 1 | i | 9.0 | 8.0
COc1ccc(N2CCN(c3ccc(NC(=O)c4ccc5c(c4)OCO5)cc3C#N)CC2)cc1 | 7.0% | 1.86 | i | 7.0 | 10.0
O=c1c2cc(-c3ccccc3)sc2ncn1/N=C/c1ccco1 | 13.0% | 1.04 | i | 12.0 | 25.0
COCCCNC(=O)c1c(N)n(-c2ccc3c(c2)OCO3)c2nc3ccccc3nc12 | 5.0% | 2.67* | i | 3.0 | 3.0
O=C(O)CCc1ccc(-c2ccc(Cl)cc2)n1CC(=O)O | 2.0% | 1.1 | i | 3.0 | 2.0
Cc1ccc2nc(NC(=O)c3ccc(Cn4cc(Cl)cn4)o3)sc2c1 | 0.0% | 2.25* | i | 1.0 | 0.0
CC(C)c1nc(N2CCCC2)c(C#N)c2c1CCCC2 | 1.0% | 2.12* | nt | 1.0 | 0.0
c1ccc(Nc2cc(-c3ccccc3)nc3ncnn23)cc1 | 6.0% | 1.17 | i | 5.0 | 12.0
Cc1csc(NC(=O)c2ccccc2O)n1 | 7.0% | 3.85* | nt | 6.0 | 7.0
